Screens deposited in PubChem BioAssay by National Center for Advancing Translational Sciences (NCATS).
SMN2 splice up: increases expression of the SMN2 splice variant. hit rate 2.8% among 210,000. Potency, µM (highest dose often 46.1 µM), inactives show at the top dose activity change, positive = activation, usual class: activators. HEK293 SMN2-luciferase splicing reporter, luminescence, 30-36 h; note: % of control where 0% means no effect; nearly all actives have a fitted effect of over 55% in size
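HEK293 cells carry an SMN2 minigene-luciferase reporter in which exon 7 inclusion puts luciferase in frame. Cells were seeded at 2000 cells/well, attached for 10-12 hours, then exposed to compounds for 30-36 hours at 37C before ONE-Glo luminescence.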
FLuc counter: inhibits or activates purified firefly luciferase, miR-21 counter-screen; P08659; AID 588342; hit rate 6.9% among 360,000; Potency, µM (highest dose often 57.5 µM), inactives show at the highest dose activity change, negative = inhibition, usual class: inhibitors; purified FLuc, Km substrates, luminescence inhibition;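 note: plate controls were vehicle for no effect and reference inhibitor for full effect; nearly all actives have a fitted effect of over 55% in size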
Target sequence (P08659 whole entry, looked up): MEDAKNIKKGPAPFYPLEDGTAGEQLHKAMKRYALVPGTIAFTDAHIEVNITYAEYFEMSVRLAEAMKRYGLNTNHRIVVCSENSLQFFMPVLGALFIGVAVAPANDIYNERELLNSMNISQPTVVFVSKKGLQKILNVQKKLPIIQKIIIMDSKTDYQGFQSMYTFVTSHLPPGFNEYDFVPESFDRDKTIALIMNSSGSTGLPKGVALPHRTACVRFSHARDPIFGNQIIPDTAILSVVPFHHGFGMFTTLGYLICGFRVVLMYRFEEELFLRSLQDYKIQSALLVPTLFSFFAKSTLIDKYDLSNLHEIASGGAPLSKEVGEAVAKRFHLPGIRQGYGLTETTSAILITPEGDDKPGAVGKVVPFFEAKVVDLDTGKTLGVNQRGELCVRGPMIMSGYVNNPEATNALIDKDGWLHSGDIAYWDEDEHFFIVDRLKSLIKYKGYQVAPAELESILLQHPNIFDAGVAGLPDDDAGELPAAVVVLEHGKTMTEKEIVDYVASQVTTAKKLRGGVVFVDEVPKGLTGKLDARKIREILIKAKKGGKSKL
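Purified P. pyralis luciferase (10nM final) with 10uM D-luciferin and 10uM ATP (Km levels) in 50mM Tris acetate pH 7.5, 10mM Mg acetate, 0.01% Tween-20, 0.05% BSA; qHTS 6-point titration, ~60 µM downward; luminescence read.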
Rab9 prom act: activators of Rab9 promoter; Potency, µM (series often up to 9.22 µM), without a hit: top-dose activation, negative = inhibition, hits mostly activators; AID 485297; Huh7 Rab9 promoter-luciferase reporter, luminescence, 24 h; hit rate 2.8% among 320,000; note: % of control where 0% means no effect; nearly all actives have a fitted effect of over 60% in size
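Using Huh7 cells stably transfected with Rab9 promoter–luciferase, compounds were incubated 24 h at 37 °C, 5% CO2; luciferase luminescence was read 10 min after reagent addition.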
NPC1 promoter act: NPC1 promoter activation; Huh7 NPC1 promoter luciferase reporter, 24 h; Potency, µM (top dose mostly 9.22 µM), for the others: at the highest dose activation, most hits filed as activators; hit rate 2.4% among 320,000; AID 485313; note: % of control where 0% means no effect; nearly all actives have a fitted effect of over 60% in size
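NPC1 promoter–luciferase Huh7 cells; 24 h compound; luminescence.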
ELG1 genotoxic: inducers of genotoxicity in HEK293T ELG1-luciferase cells. HEK293T ELG1-luciferase reporter, luminescence, 16 h. Potency, µM (titrated, usually from 46 µM), for inactives: at the highest dose activity change, positive = activation, usual class: activators. hit rate 1.3% among 330,000; note: % of control where 0% means no effect; nearly all actives have a fitted effect of over 60% in size
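Quantitative HTS format in 1536-well plates. HEK293T ELG1-luciferase reporter cells receive test compound and are incubated 16 hr at 37 °C, 5% CO2; ONE-Glo added, 30 min room temperature, then luminescence read.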
* = called active by the depositor; ? = inconclusive; · = no result given; [ ] = another dose, or the depositor's remark. This is a sample that favours compounds with a hit; in the whole collection about 7.4% have one here. Calls come from the whole dose curve; as a rule, active = well fitted curve in the direction sought with a large enough effect; inconclusive = small, poorly fitted or top-dose-only effect, or another doubt; inactive = no such curve, though single readings can be large; an effect the other way counts as inactive or inconclusive. Potency is the fitted concentration of half-maximal effect.

SMILES	SMN2 splice up	FLuc counter	Rab9 prom act	NPC1 promoter act	ELG1 genotoxic
O=C(Nc1ccc2c(c1)OCCO2)NC1CCCCC1	10µM*	3.8µM*	0.56µM*	0.63µM*	1.6µM*
Cc1cccc2c(C(=O)N3CCN(c4ccccn4)CC3)cc(-c3cccc(Br)c3)nc12	·	-8%	-6%	-4%	-19%
COc1cccc(-c2cc(C(=O)Nc3ccncc3)c3ccccc3n2)c1	·	17µM*	-2%	-1%	-13%
Cc1ccc(C(=O)O/N=C/c2c(C(F)(F)F)nn(C)c2Sc2ccc(Cl)cc2)cc1	-46%	?	3%	0%	-20%
O=C1CC(c2ccccc2)Sc2nc3ccccc3n21 (stereo not given)	?	4.8µM*	10%	-1%	?
O=C(CSc1nnc(NC(=O)c2ccccc2)s1)NCC1CCCO1 (stereo not given)	·	4.3µM*	2.8µM*	3.5µM*	?
COc1cccc(/C=C/C(=O)OCC(=O)NC2CCCCCCC2)c1	·	·	·	·	-1%
CCOc1ccc(CNS(=O)(=O)c2ccc3c(c2)CC(C)N3C(C)=O)cc1OC (stereo not given)	·	-1%	·	·	·
O=C(Nn1nnnc1Nc1ccccc1)C12CC3CC(CC(C3)C1)C2	22µM*	-2%	-4%	-1%	-4%
CC(C)(C)C(=O)C1C(=O)c2ccccc2C1=O	-5%	·	·	·	·
Cc1ccc(C(=O)COC(=O)c2cccs2)cc1	?	0.15µM*	0.45µM*	0.79µM*	?
O=c1cc(/C=C/c2ccccc2)oc2ccccc12	11µM*	6µM*	2.2µM*	?	2.6µM*
CC(C)(C)c1ccc(OCC(O)CSc2ncn[nH]2)cc1 (stereo not given)	?	2.1µM*	?	?	?
CC(C)COc1ccc(-c2nnc(-c3ccco3)o2)cc1	4µM*	1.1µM*	0.32µM*	0.45µM*	?
COc1cc(CNc2ccc(N3CCN(C(C)=O)CC3)cc2)ccc1OCc1ccccc1	·	?	-8%	-2%	?
COc1c(Cl)cc(C(=O)Nc2ccccc2-c2ccccc2)cc1Cl	-9%	3%	2%	-5%	-3%
O=C(Nc1cccc(-c2ccc(N3CCOCC3)nn2)c1)c1ccccc1Cl	·	1.7µM*	3.5µM*	?	11%
COc1cc(/C=N/O)ccc1OCc1ccc(C(=O)O)cc1	0.4µM*	0.054µM*	0.089µM*	?	?
O=C(c1cnccn1)N1CCC2(CCCN(c3ccc(-c4ccccc4)cc3)C2)CC1	4µM*	·	·	·	·
COc1ccc(NC(=S)Nc2cc(-c3ccccc3)[nH]n2)cc1Cl	11%	?	-3%	-4%	-4%
COc1ccc(C(=O)COC(=O)c2n[nH]c3ccccc23)c(OC)c1	·	6µM*	3.5µM*	3.2µM*	15%
O=C(Nc1ccc2oc(-c3cccnc3)nc2c1)c1ccco1	3%	15µM*	?	?	16%
CC(C)(C)c1ccc(NC(=O)Cn2cnc3cc([N+](=O)[O-])ccc3c2=O)cc1	-10%	-1%	-6%	-5%	-5%
COc1ccc(C(=O)Nc2cccc(/C(C)=N/NC(=O)c3ccc([N+](=O)[O-])cc3)c2)cc1OC	-5%	5.4µM*	2%	7%	12%
NC(=O)c1c(NC(=O)C2CCCO2)sc2c1CCCCC2 (stereo not given)	?	17µM*	?	27%	?
SMILES	SMN2 splice up	FLuc counter	Rab9 prom act	NPC1 promoter act	ELG1 genotoxic
NC(=O)Nc1ccc2c(c1)OCCO2	17%	21µM*	30%	19%	?
Cc1oc(-c2ccoc2)nc1CN(CC1CCC(=O)N1)C(C)C (stereo not given)	·	-1%	-1%	-4%	4%
O=C(Nc1ccncc1)Nc1cccc(Cl)c1Cl	·	?	-2%	1%	-2%
COc1ccc(C(=O)c2oc3ccccc3c2NC(=O)c2cccc(OC)c2)cc1	-18%	-3%	·	·	·
C=CCN(CC(=O)NC1CCCC1)C(=O)C(=O)Nc1ccc2c(c1)OCCO2	·	-8%	-2%	-3%	-2%
COCCCN=C1NN=C(c2cc(C)n(-c3ccccc3)c2C)CS1	-63%	4.3µM*	1.3µM*	?	?
O=c1oc2ccccc2cc1-c1ccc(O)cc1	?	12µM*	3.5µM*	?	?
Nc1[nH]n(-c2ccccc2)c(=O)c1N=Nc1ccc2ncsc2c1	·	19µM*	22%	20%	0%
CN(CCN1CCOCC1)Cc1nc(-c2ccc(Cl)cc2)no1	·	0%	-6%	-2%	-6%
O=C(CN1C(=O)NC2(CCCCC2)C1=O)NCc1cccs1	12%	3%	-2%	0%	2%
CC(C)NC(=O)CCn1c(SCc2c(F)cccc2Cl)nc2c(sc3ccccc32)c1=O	1%	-2%	·	·	·
N#C/C(=N\Nc1ccccc1[N+](=O)[O-])C(=N)N1CCCCC1	3.2µM*	2.4µM*	0.28µM*	0.56µM*	?
CN(C(=O)CSc1ncnc2scc(-c3ccccc3)c12)C1CCS(=O)(=O)C1 (stereo not given)	8%	0%	-2%	1%	3%
O=C(Cn1nc(-c2ccccc2)oc1=O)OCC(=O)c1ccccc1	·	·	·	·	-1%
COc1cc(C(=O)Nc2ccc(Cl)c(-c3nc4ncccc4o3)c2)cc(OC)c1OC	-8%	1%	·	·	·
CCN(CC)c1ccc(C=C2C(=O)OC3(CCCCC3)OC2=O)cc1	-6%	?	10%	-5%	0%
CN(C(=O)CSc1ncnc2ccccc12)C1CCCCC1	·	15µM*	3.5µM*	?	?
CC1CCC/C(=C\Nc2ccccc2C(=O)O)C1=O (stereo not given)	14%	24µM*	0%	19%	12%
O=C(CSc1nnc2ccccn12)N1CCc2ccccc2C1	26%	?	27%	?	?
CC(Cc1ccco1)NC(=O)c1ccc(C(F)(F)F)cc1 (stereo not given)	·	6.7µM*	1µM*	0.71µM*	8.2µM*
COc1ccccc1C(=O)Nc1nc(-c2ccc3c(c2)OCCO3)cs1	-40%	?	4%	-7%	-3%
O=C(CNc1cccc([N+](=O)[O-])c1)N1CCN(S(=O)(=O)c2ccc(Cl)cc2)CC1	·	3%	-5%	1%	-2%
COc1ccc(N2CCN(C(=O)c3ccc4nc(N5CCC(C)CC5)sc4c3)CC2)cc1	6%	?	·	·	·
CCc1ccc(NC(=O)c2ccc(-c3ccccc3)s2)cc1	·	0%	·	·	·
Cc1cc(C)c(C#N)c(SCc2nnc(-c3ccccc3[N+](=O)[O-])o2)n1	1.1µM*	21µM*	3.2µM*	1.4µM*	2.6µM*
COc1ccccc1N1CCN(/N=C/c2ccc(C(=O)O)cc2)CC1	·	2.7µM*	0.71µM*	1µM*	?
O=C(COc1cccc(Cl)c1Cl)Nc1ccc2c(c1)CCC2	-7%	-1%	12%	-1%	-3%
